# pS6 MEF inh = inhibitors of mTORC1 signaling in Tsc2-/- p53-/- MEF cells; hit rate 0.78% among 44,000; AID 493208; Potency, µM (titrated, usually from 38.3 µM), without a hit: at the highest dose activity change, negative = inhibition, most hits filed as inhibitors; Tsc2-/- p53-/- MEF, phospho-rpS6 immunofluorescence/PI, 24 h;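 note: potency is the fitted concentration of half-maximal effect; plate controls were DMSO for no effect and rapamycin for full effect; nearly all actives have a fitted effect of over 50% in size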
#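 Tsc2-/-, p53-/- MEFs (empty-vector stable line) in DMEM + 10% FBS were treated with compounds 24 h at 37 degree Celsius, fixed, and immunostained for phospho-rpS6 (Alexa-488) with propidium iodide counterstain. Laser-scanning cytometry gave % positive cells, normalized against 7.5 nM rapamycin and DMSO.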
# p53null 39C tox = p53 null cell cytotoxicity, nonpermissive temperature. H1299 p53-null (neo) cells, 39C, ATPlite viability, 24 h. Potency, µM (series often up to 46.1 µM), for the others: at the highest dose activity, negative = cell killing, actives largely listed as cytotoxic. hit rate 0.97% among 55,000. AID 904;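 note: potency is the fitted concentration of half-maximal effect; 0% = DMSO only and -100% = full killing by 100 µM tamoxifen; nearly all actives have a fitted effect of over 50% in size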
#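 Luminescent ATP signal reported cell survival after H1299 lines (neo, p53 null; or p53 A138V) received up to 46 uM compound and 24 hr incubation at 39C.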
# PMP22 txn prim = modulates PMP22 transcription in S16 Schwann cells; S16 Pmp22-F2sN Schwann cells, FLuc/NLuc coincidence luminescence, 24 h; Potency, µM (highest dose often 57.5 µM), for the others: at the highest dose activity change, negative = inhibition, usual class: inhibitors; hit rate 2% among 43,000; active = clear falling dose curves in both reporters; inconclusive = both reporters move, but less clearly or upward; inactive = either reporter flat; the % is the NLuc reporter signal; note: potency is the fitted concentration of half-maximal effect; % is set by controls: 0 for no effect and ±100 for the full control effect
#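 Reporter cells (S16 Pmp22-F2sN, 500–1,000 per well) exposed to compounds for 24 h, 37C, 5% CO2; lysis with FLuc read after 10 min, then Stop&Glo and NLuc read after 10 min.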
# S16 viability = S16 Schwann cell cytotoxicity; S16 Pmp22-F2sN Schwann cells viability, CellTiter-Glo, 24 h; Potency, µM (titrated, usually from 57.5 µM), without a hit: at the highest dose activity change, negative = cytotoxicity, hits mostly cytotoxic; hit rate 0.48% among 43,000; AID 1508642; note: potency is the fitted concentration of half-maximal effect; % is set by controls: 0 for no effect and ±100 for the full control effect; nearly all actives have a fitted effect of over 65% in size
#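 Viability was measured by CellTiter-Glo luminescence (15 min, room temperature). This followed 24 h at 37 °C of compound exposure (23 nL pin transfer) in S16 Pmp22-F2sN Schwann cells, 500-1,000 per well.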
# p53null 32C tox = selectivity test: cytotoxicity in p53 null cells, permissive temperature; Potency, µM (top dose mostly 46.1 µM), for inactives: at the highest dose activity change, negative = cytotoxicity, most hits filed as cytotoxic; hit rate 0.62% among 55,000; H1299-neo p53 null cells, ATP luminescence, 24 h, 32C;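 note: potency is the fitted concentration of half-maximal effect; 0% = DMSO only and -100% = full killing by 100 µM tamoxifen; nearly all actives have a fitted effect of over 55% in size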
#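 Overnight 37C seeding (600 cells/well) of H1299-neo preceded a 24 hr, 32C exposure to compounds up to 46 uM. ATP levels, read by luminescence after 20 min at RT, indicated surviving cells.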
# NLuc sat counter = NanoLuc enzyme inhibition artifact for PMP22 screen | shares compounds with PMP22 txn prim | Secreted NLuc enzyme (filtered S16 cell medium), Nano-Glo luminescence | Potency, µM (titrated, usually from 57.5 µM), inactives show top-dose activity change, negative = inhibition, actives largely listed as inhibitors | hit rate 4% among 690; note: potency is the fitted concentration of half-maximal effect; % is set by controls: 0 for no effect and ±100 for the full control effect
# NLuc Km counter = inhibits NanoLuc under Km conditions, PMP22 counter-screen; shares compounds with PMP22 txn prim; AID 1508639; Potency, µM (doses to about 57.5 µM), for inactives: top-dose activity change, negative = inhibition, usual class: inhibitors; secreted NLuc enzyme, coelenterazine luminescence, Km conditions; hit rate 5% among 690; note: potency is the fitted concentration of half-maximal effect; % is set by controls: 0 for no effect and ±100 for the full control effect
# FLuc ctr PMP22 = firefly luciferase enzyme inhibition artifact for PMP22 screen; shares compounds with PMP22 txn prim; purified P. pyralis FLuc, luminescence, 10 min; Potency, µM (series often up to 57.5 µM), without a hit: at the top dose activity, negative = inhibition, actives largely listed as inhibitors; 690 tested, under 10 active; note: % of control where 0% means no effect
# Target sequence (P08659 whole entry, looked up): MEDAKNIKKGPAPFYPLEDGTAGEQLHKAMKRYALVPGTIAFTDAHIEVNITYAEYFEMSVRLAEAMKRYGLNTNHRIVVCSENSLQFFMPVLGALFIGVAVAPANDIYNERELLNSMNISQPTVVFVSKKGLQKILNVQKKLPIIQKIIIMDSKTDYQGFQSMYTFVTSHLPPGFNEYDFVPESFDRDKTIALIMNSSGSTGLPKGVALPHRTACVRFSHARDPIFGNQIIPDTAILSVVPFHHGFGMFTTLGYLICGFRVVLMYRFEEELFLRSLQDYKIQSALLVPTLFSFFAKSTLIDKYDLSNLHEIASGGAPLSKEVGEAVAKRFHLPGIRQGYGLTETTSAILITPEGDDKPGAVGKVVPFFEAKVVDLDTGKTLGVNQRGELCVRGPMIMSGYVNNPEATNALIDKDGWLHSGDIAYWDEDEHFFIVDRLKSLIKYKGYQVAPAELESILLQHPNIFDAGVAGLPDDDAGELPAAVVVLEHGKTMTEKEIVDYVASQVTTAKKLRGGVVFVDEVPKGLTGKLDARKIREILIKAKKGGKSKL
# S16 F2sN tox cnf = S16 Schwann cell cytotoxicity, confirmatory; AID 1508641; Potency, µM (highest dose often 57.5 µM), without a hit: top-dose activity change, negative = viability loss, most hits filed as cytotoxic; hit rate 7% among 690; S16 Schwann cells viability, CellTiter-Glo ATP luminescence, 24 h; shares compounds with PMP22 txn prim; note: potency is the fitted concentration of half-maximal effect; % is set by controls: 0 for no effect and ±100 for the full control effect
# PMP22 txn conf = PMP22 transcription modulation, confirmatory; shares compounds with PMP22 txn prim; S16 Schwann cells Pmp22-F2sN, dual luciferase, 24 h; Potency, µM (doses to about 57.5 µM), for inactives: top-dose activity change, negative = inhibition, actives largely listed as inhibitors; hit rate 22% among 690; AID 1508646; active = clear falling dose curves in both reporters; inconclusive = both reporters move, but less clearly or upward; inactive = either reporter flat; the % is the FLuc reporter signal; note: potency is the fitted concentration of half-maximal effect
# An asterisk follows results filed as active; ? = inconclusive; nt = no result shown. A selection: hits, their analogues and other compounds. The true share with any hit is near 3.2%. Unless noted, calls come from the whole dose curve; as a rule, active = well fitted curve in the direction sought with a large enough effect; inconclusive = small, poorly fitted or top-dose-only effect, or another doubt; inactive = no such curve, though single readings can be large; an effect the other way counts as inactive or inconclusive.
SMILES,pS6 MEF inh,p53null 39C tox,PMP22 txn prim,S16 viability,p53null 32C tox,NLuc sat counter,NLuc Km counter,FLuc ctr PMP22,S16 F2sN tox cnf,PMP22 txn conf
COc1ccc(NC(=O)Cn2c(=O)n(CCCC(=O)NCc3ccccc3OC)c(=O)c3ccccc32)cc1Cl,?,-20%,?,21%,0%,nt,nt,nt,nt,nt
CSc1n[nH]c(NCc2ccc(Cl)cc2)n1,nt,3%,nt,nt,-26%,nt,nt,nt,nt,nt
O=C(Cn1c(-c2cccs2)cc2ccccc21)NCCCN1CCN(c2cccc(Cl)c2)CC1,-22%,?,?,?,-4%,nt,nt,nt,nt,nt
CC1(C)Cc2c(sc(NC(=O)C(C)(C)C)c2C#N)C(C)(C)N1,nt,-3%,nt,nt,0%,nt,nt,nt,nt,nt
Cc1cc(C)cc(NC(=O)c2cccc3c2C(=O)N(C2CCCCC2)C3)c1,-6%,-2%,1%,17%,-2%,nt,nt,nt,nt,nt
CCC1CCCCN1CCCNC(=O)c1ccc2c(c1)N(Cc1ccccc1F)C(=O)c1ccccc1S2(=O)=O (configuration not stated),?,?,8.9µM*,?,-2%,-21%,4%,-14%,?,?
Cc1ccc2nc(N3CCC(C(=O)NCc4ccc(F)cc4)CC3)[nH]c2c1,8%,-5%,5%,19%,-5%,nt,nt,nt,nt,nt
CCCCN(Cc1cc2ccccc2[nH]c1=O)C(=O)c1cccc(Cl)c1,4%,-20%,20µM*,0%,7%,?,?,3%,?,-12%
COc1ccc(C(C(=O)NCc2ccccc2)N(C(=O)Cn2nnc3ccccc32)c2ccc(F)cc2)cc1 (configuration not stated),-4%,-20%,11µM*,5%,-4%,-1%,2%,0%,-1%,-1%
O=C(CSCc1ccc([N+](=O)[O-])cc1)Nc1ccc(S(=O)(=O)N2CCCCCC2)cc1,nt,nt,nt,nt,-24%,nt,nt,nt,nt,nt
Cc1cc(Nc2ccc(F)cc2)nc(-n2nc(C)cc2C)n1,0%,-7%,?,?,-12%,?,-12%,-8%,?,16µM*
CC1=Nc2cc(C(=O)NCc3ccccc3Cl)ccc2Sc2c(C)ccc(C)c21,-17%,44%,10µM*,0%,27%,-16%,0%,-13%,7%,?
CCCN(C(=O)c1cc2c(=O)n(CC)c3ccccc3c2s1)c1ccccc1F,3%,?,7.6µM*,6%,-4%,-19%,?,3%,-10%,?
CCC(C)n1c(=N)c(C(=O)NC2CCCC2)cc2c(=O)n3ccccc3nc21 (configuration not stated),-2%,36%,9.5µM*,-3%,-8%,-17%,-5%,5%,?,-31%
CCOC(=O)c1cc2c(=O)n3ccccc3nc2n(C(C)C)c1=NC(=O)c1c(-c2c(F)cccc2Cl)noc1C,-1%,33%,11µM*,?,12%,?,-16%,3%,18%,?
COc1ccc(NC(=O)C2CCCN(S(=O)(=O)c3c(C)n[nH]c3C)C2)cc1OC (configuration not stated),-8%,-4%,-17%,-1%,1%,nt,nt,nt,nt,nt
CCN1CCOC(=O)C1CC(=O)Nc1cccc(OC)c1 (configuration not stated),21µM*,nt,13µM*,?,nt,-6%,-1%,6%,?,?
Cn1c(C(=O)N2CCC(C(=O)NCCc3ccccc3)CC2)cc2sccc21,-2%,-24%,-12%,-1%,-4%,nt,nt,nt,nt,nt
CC(=O)c1ccc(N2CCN(C(=O)C3CCN(S(=O)(=O)c4c(C)noc4/C=C/c4ccc(C)cc4)CC3)CC2)cc1,0%,8%,?,-8%,-2%,-4%,12%,-7%,-9%,-13%
Cc1ccc(-c2noc(-c3ccccc3OCC(=O)Nc3ccccc3[N+](=O)[O-])n2)cc1,1%,37%,-4%,0%,23%,nt,nt,nt,nt,nt
Cc1cccc(-c2c3c(=O)n(C)c(=O)n(C)c3c3c(C)nc4ccccc4n23)c1,-12%,3%,13µM*,-25%,7%,-7%,-15%,2%,4%,-53%
Cc1ccc(CCNC(=O)CCS(=O)(=O)c2cc3c(cc2C)NC(=O)CO3)cc1,0%,1%,-2%,-3%,5%,nt,nt,nt,nt,nt
COC(=O)c1ccccc1NC(=O)Cn1c(CCC(=O)O)ccc1-c1ccc(C)cc1,2%,4%,-8%,-10%,1%,nt,nt,nt,nt,nt
CC(C)CCn1c(/C=C/c2ccccc2)nc2ccccc21,-20%,?,?,-11%,?,nt,nt,nt,nt,nt
COC(=O)CN1C(=O)CSc2ccc(S(=O)(=O)Nc3c(C)cc(C)cc3C)cc21,-8%,-4%,nt,nt,2%,nt,nt,nt,nt,nt
SMILES,pS6 MEF inh,p53null 39C tox,PMP22 txn prim,S16 viability,p53null 32C tox,NLuc sat counter,NLuc Km counter,FLuc ctr PMP22,S16 F2sN tox cnf,PMP22 txn conf
Cc1ccc(CN(Cc2cccn2-c2nnc(N3CCCC3=O)s2)C(=O)Nc2ccccc2C(F)(F)F)cc1,0%,17%,19µM*,?,5%,?,?,0%,-2%,-22%
O=C(CN1C(=O)CCn2nc(-c3ccccc3)cc21)NCc1ccc(Cl)cc1,3%,3%,-6%,-10%,8%,nt,nt,nt,nt,nt
O=C(Nc1cccc2cccnc12)c1cccc2ccccc12,-5%,-8%,?,2%,-23%,nt,nt,nt,nt,nt
CC(=O)c1cccc(Nc2nc(-c3ccccc3Cl)nc3ccccc23)c1,15%,?,11µM*,-2%,2%,5.4µM*,0.86µM*,-5%,-10%,-27%
Cc1ccc(C)c(N2CCN(C(=O)c3cccc(-n4c(C)nc5cccnc54)c3)CC2)c1,-8%,0%,?,?,3%,nt,nt,nt,nt,nt
COc1ccccc1Nc1nn2c(=O)c3ccc(C(=O)NCCC4=CCCCC4)cc3nc2s1,?,4µM*,3µM*,?,?,?,?,?,6.9µM*,5.8µM*
